This is an account of results in PubChem BioAssay (NCATS).

Each structure is given as a SMILES string.

The target in this assay is Catechol O-methyltransferase (Homo sapiens) (UniProt P21964). The assay is described as follows: Confirmatory Screen for Target Class Profiling of Small Molecule Inhibitors of Methyltransferases (AID 1745852). The note with it: MTase-Glo luminescence, SAH detection, recombinant enzyme; measured here: COMT max response; stronger effect = lower value.
Chain of Catechol O-methyltransferase (Homo sapiens) (P21964 whole entry, looked up): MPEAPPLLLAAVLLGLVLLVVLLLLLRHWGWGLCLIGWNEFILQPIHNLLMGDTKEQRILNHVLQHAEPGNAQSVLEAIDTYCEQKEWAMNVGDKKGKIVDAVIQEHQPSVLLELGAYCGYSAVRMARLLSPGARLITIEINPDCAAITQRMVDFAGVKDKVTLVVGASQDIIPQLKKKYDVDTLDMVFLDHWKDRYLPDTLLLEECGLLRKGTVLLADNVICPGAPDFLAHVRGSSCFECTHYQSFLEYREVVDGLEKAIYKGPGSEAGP
Regarding `O=c1[nH]ccc2c(O)cccc12`, the activity was determined as 1.23%. The same measure for `CCN(CC)CCCCCCCCOC(=O)c1cc(OC)c(OC)c(OC)c1`: 8.45%.

In the case of `CN1Cc2sccc2C(c2ccc(O)c(O)c2)C1` (stereo not given), the activity came to 138%.

On to `O=C(O)C1=CC(=C(c2ccc(O)c(C(=O)O)c2)c2ccc(O)c(C(=O)O)c2)C=CC1=O`, for which the activity was -24.2%.

Turning to `Fc1ccc(CN(C2=NCCN2)c2c(Cl)cccc2Cl)cc1`, the activity was -2.41%. The same measure for `N#C/C(=C\c1ccc(O)c(O)c1)C(=O)NCCCNC(=O)/C(C#N)=C/c1ccc(O)c(O)c1`: -50.9%; for `CNCCc1cnc(CCC(c2ccccc2)c2ccccc2)[nH]1`: -11%; for `C=CCN1CCc2c(cc(O)c(O)c2Cl)C(c2ccccc2)C1` (stereo not given): 72.4%.

Turning to `Nc1ccc2c3c(cccc13)C(=O)NC2=O`, the activity worked out at 1.42%. The same measure for `CC1CCN=C(N)S1` (stereo not given): 4.68%.

As to `CCCc1c(-c2ccc(O)cc2)nn(-c2ccc(O)cc2)c1-c1ccc(O)cc1`, the activity is -7.84%.

Turning to `CC[C@@H]1Cc2cc(O)ccc2C2=C1c1ccc(O)cc1C[C@H]2CC`, the activity amounted to 9.67%.

Consider `Brc1c(Br)c(Br)c2[nH]cnc2c1Br`, for which the activity is -26.1%. Take `COc1cc(/C=C(\C#N)C(=O)c2ccc(O)c(O)c2)cc(I)c1O`: the activity came out at 13.9%.

Take `C[C@](Cc1ccc(O)c(O)c1)(NN)C(=O)O`: the activity worked out at 156%. Turning to `NS(=O)(=O)c1cccc2c1c([N+](=O)[O-])cc1nc(O)c(O)nc12`, the activity is -92.9%. The same measure for `N#C/C(=C\c1ccc(O)c(O)c1)C(=O)NCCc1ccccc1`: 85.9%; for `NCC(O)C1CCCCCCC1` (stereo not given): -3.91%; for `C=CCN1CCc2c(cc(O)c(O)c2Br)[C@@H](c2ccccc2)C1`: 62%.

`CC(O)C(O)[C@H]1CNc2nc(N)[nH]c(=O)c2N1` (stereo not given in full): the activity was -9.57%.
